Usually inhibition stands for the drop in the measured response relative to a control, in per cent.

The values below come from PubChem BioAssay.

A number with no mark means an inactive call. Calls of active or inactive are those of the source.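 The calls were made as follows, unless noted: active = mean inhibition above 46.68%, the untreated control wells mean plus 3 SD; inactive = the rest.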

The target in assay [1] is Nuclear receptor coactivator 1 (Homo sapiens) (UniProt Q15788). Nature of the assay: SRC1 coactivator transcriptional activity inhibitors, confirmation, cell-based, luminescence, quadruplicate (AID 588820).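 Also: 0% = DMSO wells and 100% = gossypol 36 µM treated wells.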 The note with it: HEK293 GAL4-SRC1 luciferase reporter, at 3.6 µM, stronger effect = higher value. (In general: In a reporter assay the amount or activity of a reporter protein is the signal.)
Chain of Nuclear receptor coactivator 1 (Homo sapiens) (Q15788 whole entry, looked up, the tested form may be a part): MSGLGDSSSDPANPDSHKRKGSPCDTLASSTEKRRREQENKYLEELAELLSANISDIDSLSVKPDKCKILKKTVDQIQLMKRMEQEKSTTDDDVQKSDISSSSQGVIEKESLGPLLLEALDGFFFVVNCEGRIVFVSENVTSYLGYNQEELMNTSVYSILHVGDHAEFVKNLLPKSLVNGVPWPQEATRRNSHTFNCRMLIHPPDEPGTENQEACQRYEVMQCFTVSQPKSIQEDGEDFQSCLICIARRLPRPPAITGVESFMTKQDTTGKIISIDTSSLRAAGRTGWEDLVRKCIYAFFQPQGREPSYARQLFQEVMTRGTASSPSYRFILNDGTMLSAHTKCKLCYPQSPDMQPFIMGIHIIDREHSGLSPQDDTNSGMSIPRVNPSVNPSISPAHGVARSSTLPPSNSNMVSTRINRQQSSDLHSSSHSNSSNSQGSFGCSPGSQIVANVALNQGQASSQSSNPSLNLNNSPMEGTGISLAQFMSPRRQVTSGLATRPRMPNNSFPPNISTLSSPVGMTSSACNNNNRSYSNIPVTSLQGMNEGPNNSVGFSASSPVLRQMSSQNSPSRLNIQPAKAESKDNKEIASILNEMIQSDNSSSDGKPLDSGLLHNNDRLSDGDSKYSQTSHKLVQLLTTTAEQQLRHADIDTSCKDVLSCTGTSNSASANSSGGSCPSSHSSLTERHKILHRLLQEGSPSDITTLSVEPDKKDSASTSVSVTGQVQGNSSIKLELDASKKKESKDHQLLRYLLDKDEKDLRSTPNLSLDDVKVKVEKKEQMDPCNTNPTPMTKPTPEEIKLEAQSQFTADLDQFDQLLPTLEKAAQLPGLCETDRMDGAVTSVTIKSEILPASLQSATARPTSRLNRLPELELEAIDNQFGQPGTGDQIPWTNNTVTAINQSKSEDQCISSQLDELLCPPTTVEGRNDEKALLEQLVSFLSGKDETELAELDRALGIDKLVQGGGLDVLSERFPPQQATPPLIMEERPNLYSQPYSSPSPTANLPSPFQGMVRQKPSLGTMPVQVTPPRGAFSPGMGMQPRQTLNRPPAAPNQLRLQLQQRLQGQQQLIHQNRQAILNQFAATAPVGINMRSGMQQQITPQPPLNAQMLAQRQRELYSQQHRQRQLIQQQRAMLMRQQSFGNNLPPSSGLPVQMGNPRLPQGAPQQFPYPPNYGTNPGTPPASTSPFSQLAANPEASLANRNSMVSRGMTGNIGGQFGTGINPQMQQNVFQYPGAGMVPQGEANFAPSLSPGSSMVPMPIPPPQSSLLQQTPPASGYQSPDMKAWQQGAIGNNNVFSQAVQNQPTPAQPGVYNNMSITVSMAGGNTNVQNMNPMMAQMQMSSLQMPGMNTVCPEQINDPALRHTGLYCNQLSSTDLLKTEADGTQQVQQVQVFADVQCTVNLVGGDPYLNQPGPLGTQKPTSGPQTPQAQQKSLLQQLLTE

Assay [2] can be described thus: VP16 transactivation inhibitors, counter-screen for SRC1 inhibitor project, cell-based, luminescence, high throughput (AID 588824; in the data active = inhibition above about 25%). The note with it: cell-based VP16 transactivation luciferase luminescence; at 3.6 µM; stronger effect = higher value. In general terms: A counterscreen serves to expose hits that act by an unwanted route or on another target.

Regarding `CN(C(=O)COC(=O)c1ccc2[nH]c3c(c2c1)CCCC3)C1CCS(=O)(=O)C1` (stereo not drawn), the figures for the inhibition in assay [1] and in assay [2] were -0.53% and -0.75%, respectively.
For `CC1Sc2ccc(C(=O)Nc3ccc(S(=O)(=O)N(C)C)cc3)cc2NC1=O` (stereo not drawn), the inhibition was 9.77% in assay [1] and 6.36% in assay [2].
The matching figures for `CN(Cc1ccc(F)cc1)C(=O)c1cccc(S(=O)(=O)N2CCN(c3ccccc3)CC2)c1`: -0.46% and 15%.
As to `COc1ccc(N2CCN(C(=O)c3oc4ccccc4c3NC(=O)CCc3cc(OC)no3)CC2)cc1`, the inhibition in assay [1] is 1.78%; in assay [2], -3.04%.
On the same counts, the results for `C[C@H]1Cn2cnc(C(=O)Nc3cccc(Cl)c3)c2C(=O)N1` are 61.2% (active) and 34% (active).
As to `CCOCCOC(=O)c1[nH]c2c(c1C)C(=O)CC(c1cc(OC)c(OC)c(OC)c1)C2` (stereo not drawn), the inhibition in assay [1] is -15.9%; in assay [2] it was 13.5%.
Turning to `Cc1ccc(-c2nc(-c3ccccc3)no2)c(Cl)c1`, the inhibition in assay [1] was -51.6%; in assay [2] it was -16.6%.
The matching figures for `Cc1oc(-c2ccc(Cl)cc2)nc1CS(=O)CC(=O)NCCCN1CCN(Cc2ccccc2)CC1` (stereo not drawn): -11% and 27.4% (active).
On the same counts, the results for `CC(C)(C)c1ccc(OCCC(=O)NNC(=O)c2ccncc2)cc1` are -13.7% and -5.17%.
With `Fc1ccc2[nH]c3c(NCc4ccccc4)ncnc3c2c1`, the inhibition in assay [1] was 2.59%; in assay [2], 20.2%.
Consider `COc1ccc(CCn2c(-c3ccco3)nc3ccccc3c2=O)cc1OC`, for which the values for the inhibition in assay [1] and in assay [2] were -30.6% and -17.7%, respectively.
In the case of `O=C(Cc1ccsc1)N1CCN(S(=O)(=O)c2cc(C(F)(F)F)cc(C(F)(F)F)c2)CC1`, the inhibition was -14.2% in assay [1] and 0.11% in assay [2].
For the molecule `Cc1cccc(NC(=O)CSCC(=O)N2CCN(Cc3ccc4c(c3)OCO4)CC2)c1`, the inhibition in assay [1] is 2.48%; in assay [2], 1.12%.
Regarding `CCOC(=O)N1CCN(C(=O)c2cc(-c3ccncc3)nc3ccccc23)CC1`, the inhibition in assay [1] is -21.2%; in assay [2], 3.82%.
